Only some compounds are listed: those with a hit (about 7.9% of all), similar ones and a draw of the others.
HT1080 IDH1KD tx = kills HT-1080 cells with IDH1 knockdown; HT-1080 IDH1 knockdown viability, ATP luminescence, 48 h; Potency, µM (series often up to 46.1 µM), actives largely listed as cytotoxic; actives 2% (n = 360,000); AID 686971
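Assay cells: HT-1080 with IDH1 knockdown, 750 per well, RPMI/5% FBS. Exposure: 48 h at 37 °C following 2 h pre-incubation. Read: CellTiter-Glo luminescence; fitted concentration-response, curve class assigned.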
HT1080NT lethal = kills 2HG-producing HT-1080-NT fibrosarcoma cells; HT-1080-NT fibrosarcoma viability, CellTiter-Glo ATP luminescence, 48 h; Potency, µM (titrated, usually from 46.1 µM), hits mostly cytotoxic; actives 1.6% (n = 360,000); AID 686970;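 also: NT is the 2HG producing partner of a matched IDH1 knockdown line; nearly all actives have a fitted effect of over 55% in size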
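A 48-hour cytotoxicity screen used HT-1080-NT cells plated 2 hours before compound delivery. ATP-based CellTiter-Glo luminescence measured viability, normalized to DMSO and no-cell controls.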
KB-V1 MDR tox = kills drug-selected multidrug resistant KB-V1 cells; actives 3.4% (n = 400,000); AID 1347076; KB-V1 MDR cells viability, CellTiter-Glo, 72 h; Potency, µM (top dose mostly 46.1 µM), most hits filed as cytotoxic; also: nearly all actives have a fitted effect of over 60% in size
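KB-V1, DMEM (no phenol red) + 10% FBS; cpd pin-transferred, titration series; 72 h, 37 degrees C; CellTiter-Glo, luminescence. Data normalized, curve-fit.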
MCF10A rerep = DNA re-replication induction in MCF 10a cells; MCF 10A DNA re-replication, Hoechst nuclear intensity, 48 h; Potency, µM (titrated, usually from 46.1 µM), hits mostly activators; actives 2.9% (n = 350,000); AID 624296; also: nearly all actives have a fitted effect of over 50% in size
SW480 rerep = inducers of DNA re-replication in SW480 colon cancer cells; SW480 DNA re-replication, Hoechst DNA content imaging, 48 h; Potency, µM (highest dose often 46.1 µM), actives largely listed as activators; actives 1.8% (n = 340,000); AID 624297; also: nearly all actives have a fitted effect of over 55% in size
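DNA re-replication was detected as more nuclei of elevated Hoechst intensity after 48 hr exposure to compound (23 nL pinned per well of 250 cells).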
KB-3-1 tox = KB-3-1 parental cell cytotoxicity | actives 1.4% (n = 400,000) | AID 1347075 | Potency, µM (series often up to 46.1 µM), most hits filed as cytotoxic | KB-3-1 viability, CellTiter-Glo ATP luminescence, 72 h; also: nearly all actives have a fitted effect of over 60% in size
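Parental KB-3-1 viability, qHTS format: 72 h compound exposure, 37 °C; CellTiter-Glo; media-only wells and DMSO plates as controls; concentration-effect fits on corrected data.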
Each line names hits and unclear results; the compound was inactive in the other large screens. Calls follow the shape of the dose curve; as a rule, active = well fitted curve in the direction sought with a large enough effect; inconclusive = small, poorly fitted or top-dose-only effect, or another doubt; inactive = no such curve, though single readings can be large; an effect the other way counts as inactive or inconclusive.

COc1ccc(CSc2ccc(-c3nc4ccccn4c3NCc3ccccc3)cc2OC)cc1	KB-V1 MDR tox inconclusive, MCF10A rerep 23µM, SW480 rerep inconclusive, KB-3-1 tox inconclusive
C/C(=N\NC(=O)c1ccccc1)c1ccc(NC(=O)c2cccs2)cc1	SW480 rerep 1.46µM
CC(=O)c1c(C)[nH]c(C(=O)OCc2cc(-c3ccco3)on2)c1C	none
Clc1cccc(-c2cc3nc4c(c(N5CCOCC5)n3n2)CCCC4)c1	none
COc1ccc(-c2cc(C(=O)N/N=C(\C)c3ccco3)c3ccccc3n2)c(OC)c1	HT1080 IDH1KD tx inconclusive
CN(C)S(=O)(=O)N(CC(=O)N1CCN(c2ccccc2)CC1)c1ccccc1	none
CCCc1cc2c(=O)c(-c3nc4ccccc4s3)c(COCC(=O)O)oc2cc1O	MCF10A rerep 23µM, SW480 rerep inconclusive
CCOC(=O)CS(=O)(=O)c1ccc2ccccc2c1	none
O=C(NNS(=O)(=O)c1ccc(Br)cc1)c1ccncc1	none
CCOC(=O)NCN1C(=O)C2C3C=CC(C3)C2C1=O (stereo not given)	none
Cc1cccc(OCCCC(=O)Nc2nnc(C3CCCO3)s2)c1C (stereo not given)	none
O=C1[C@@H]2[C@@H]3C[C@@H]([C@H]4ON=C(c5ccc(Cl)cc5Cl)[C@@H]34)[C@@H]2C(=O)N1C1CCCCC1	KB-V1 MDR tox inconclusive, MCF10A rerep inconclusive
CC(=O)CSc1nnc2c3ccccc3nc(C(C)(C)C)n12	MCF10A rerep inconclusive, SW480 rerep inconclusive
COC(=O)CNC(=O)COC(=O)/C=C/c1ccccc1[N+](=O)[O-]	MCF10A rerep 5.8µM
CCN(CC)c1ccc(N=Cc2ccc([N+](=O)[O-])o2)cc1	HT1080 IDH1KD tx inconclusive, HT1080NT lethal 18µM, MCF10A rerep 23µM, SW480 rerep 2.3µM, KB-3-1 tox 18µM
O=C(Nc1nc(-c2cc(Cl)sc2Cl)cs1)c1ccc(Br)s1	KB-V1 MDR tox inconclusive, MCF10A rerep inconclusive, KB-3-1 tox 21µM
Cc1nnc(NC(=O)CSc2nnc(C)n2Cc2ccccc2)s1	none
CCOc1cccc(C2C(C#N)=C(N)Oc3cc(C)[nH]c(=O)c32)c1OCC (stereo not given)	none
CC(C)(C)c1cc(NCCCn2ccnc2)n2ncc(-c3ccc(Cl)cc3)c2n1	HT1080 IDH1KD tx 10µM, HT1080NT lethal 10µM, KB-V1 MDR tox inconclusive, MCF10A rerep inconclusive, SW480 rerep inconclusive
CC(C)c1nnc(NC(=O)c2nc(S(=O)(=O)Cc3ccccc3F)ncc2Cl)s1	HT1080 IDH1KD tx inconclusive, HT1080NT lethal 18µM, MCF10A rerep 0.73µM, KB-3-1 tox inconclusive
Cc1ccc2c(c1)N(CCC(=O)NCCN1CCOCC1)C(=O)CO2	none
CC(=O)Nc1ccc(/C=C2\CCc3ccccc3C2=O)cc1	HT1080 IDH1KD tx inconclusive, HT1080NT lethal 23.1µM, KB-V1 MDR tox inconclusive
O=C(NCc1ccncc1)c1cccc(Cn2cc(Br)cn2)c1	none
C/C(=N\NC(=O)c1ccccc1C)c1ccc(NC(=O)c2cccs2)cc1	KB-V1 MDR tox 5.8µM, SW480 rerep inconclusive
CCc1ccc(NC(=O)CC2C(=O)N(c3cccc(OC)c3)C(=O)N2CCOC)cc1 (stereo not given)	none
Cc1cccc(NC(=O)CSc2nnc(-c3cc(C)n(-c4ccccc4)c3C)o2)c1C	none
COc1ccc(-c2cc(-c3ccccc3O)[nH]n2)cc1OC	HT1080 IDH1KD tx inconclusive, HT1080NT lethal inconclusive, MCF10A rerep inconclusive
CC(C)c1cc(C(C)C)c(S(=O)(=O)NNC(=O)c2ccncc2)c(C(C)C)c1	KB-V1 MDR tox 15µM
C/C(=N\NC(=O)c1ccccc1O)c1ccc(NC(=O)Cc2ccccc2)cc1	KB-V1 MDR tox 16.4µM, SW480 rerep 11.6µM, KB-3-1 tox inconclusive
CN(CCC#N)C(=O)COC(=O)c1c2c(nc3ccccc13)/C(=C\c1ccco1)CC2	MCF10A rerep inconclusive, SW480 rerep 4.11µM
O=C(CN1C(=O)C2CCCCC2C1=O)Nc1cc(C(F)(F)F)ccc1N1CCCC1 (stereo not given)	none
COc1ccc(C(=O)N2CC3(CC(c4cccc(NC(=O)CC(c5ccccc5)c5ccccc5)c4)=NO3)C[C@H]2C(N)=O)cc1 (stereo not given in full)	none
COc1ccc(NC(=S)Nc2ccc(OCc3ccccc3)cc2)c(OC)c1	KB-V1 MDR tox 16µM, KB-3-1 tox inconclusive
Cc1noc(C)c1COc1ccc(C(=O)N2CCN(S(=O)(=O)c3ccc(Cl)cc3)CC2)cc1	none
COc1ccc(CCNC(=O)CCCCCN2C(=O)[C@@H]3Cc4ccccc4CN3C2=O)cc1OC	KB-V1 MDR tox inconclusive
Cc1cc(C)c(S(=O)(=O)N(C)CC(=O)NCCN2CCOCC2)c(C)c1	none
O=C(CCl)Nc1cc2[nH]c(=O)[nH]c2cc1Br	HT1080 IDH1KD tx 6.5µM, HT1080NT lethal 10µM, KB-V1 MDR tox 15µM, MCF10A rerep 21µM, SW480 rerep inconclusive, KB-3-1 tox inconclusive
CCN1C(=O)C(=O)c2cc(C)ccc21	MCF10A rerep inconclusive, SW480 rerep inconclusive, KB-3-1 tox inconclusive
Cc1cc(C)n(CC(=O)N/N=C/c2ccc([N+](=O)[O-])s2)n1	HT1080 IDH1KD tx inconclusive, HT1080NT lethal inconclusive, KB-V1 MDR tox inconclusive, MCF10A rerep inconclusive, SW480 rerep 21µM, KB-3-1 tox inconclusive
Cc1ccc(/C=C2/NC(=O)N(c3ccccc3)C2=O)o1	none
O=C(Nc1ccc2c(c1)OCO2)C1Cc2c(-c3ccc4c(c3)OCO4)ccnc2O1 (stereo not given)	HT1080 IDH1KD tx 4.11µM, HT1080NT lethal inconclusive, KB-V1 MDR tox 8.2µM, KB-3-1 tox inconclusive (no result: MCF10A rerep, SW480 rerep)
CN(C)CCCN(C(=O)c1ccc([N+](=O)[O-])o1)c1nc2cc3c(cc2s1)OCO3	SW480 rerep 12µM
CCOC(=O)Cn1c2c(c(=N)c3c1CCC3)CCC2	KB-3-1 tox inconclusive
COc1ccc(CN2CCC(Cc3ccccc3)CC2)c(C)c1C	HT1080 IDH1KD tx inconclusive, HT1080NT lethal inconclusive

High-throughput results deposited in PubChem by National Center for Advancing Translational Sciences (NCATS).
